The sample as a whole holds a higher share of hits than the screen did.
SARS PLpro yeast – blocks SARS-CoV papain-like protease in a yeast assay. S. cerevisiae expressing SARS-CoV PLpro, growth rescue. Potency, µM (series often up to 32.9 µM), inactives show at the top dose activity, positive = growth rescue, usual class: activators. 0.19% of 330,000 active. AID 485353; further: potency means the concentration at half of the fitted maximal effect; 0% is about no effect; nearly all actives have a fitted effect of over 55% in size
NS1 function inh – influenza NS1 inhibition; Potency, µM (titrated, usually from 46.1 µM), without a hit: at the highest dose activity, positive = more growth; 0.4% of 270,000 active; AID 2326; further: potency means the concentration at half of the fitted maximal effect; actives are rising curves; nearly all actives have a fitted effect of over 50% in size
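S. cerevisiae expressing influenza A NS1, grown in glucose, washed, then diluted 1:100 into pH 6.0 -URA galactose medium with 23 nl compound. Growth recovery read as OD600; NS1-free strain serves as control.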
Shiga toxin inh – blocks Shiga toxin action in Vero cells; Vero cells, Shiga toxin protein synthesis inhibition reporter; inhibition, % at 38.7 µM; 9.2% of 290,000 active; in the data active means inhibition mostly above about 28%, no sharp cut-off; inactive means mostly below about 43%; further: 0% is about no effect
CHX counter – affects cycloheximide protein synthesis inhibition readout, counter-screen | cell reporter, cycloheximide protein synthesis inhibition counterscreen | max response, % | 12% of 300,000 active; in the data active means max response mostly above about 13%, no sharp cut-off; inactive means mostly below about 14%; further: read at 38.3 µM for the half of the compounds with a filed dose; 0% is about no effect
TbPYK inhibitor – T. brucei pyruvate kinase inhibition | Q57TT1 | TbPYK enzyme, Kinase-Glo Plus ATP luminescence, 45 min | Potency, µM (doses to about 76.8 µM), inactives show at the top dose activity, negative = inhibition, hits mostly inhibitors | 0.12% of 410,000 active; active means well fitted curve in the direction sought with a large enough effect; inconclusive means small, poorly fitted or top-dose-only effect, or another doubt; inactive means no such curve, though single readings can be large; an effect the other way counts as inactive or inconclusive; further: potency means the concentration at half of the fitted maximal effect; on the % scale 0 is the no-effect control and ±100 the full control effect; nearly all actives have a fitted effect of over 50% in size
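Screened from lowest to highest concentration, compounds were pinned into TbPYK/substrate mixtures, and ADP (130 uM final) was added. Plates sat at room temperature for 45 min prior to Kinase-Glo Plus detection by luminescence.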
LmPK inhibitor – LmPK (Leishmania mexicana) enzyme inhibition; Q27686; purified LmPK, Kinase-Glo ATP luminescence, 1 h; Potency, µM (titrated, usually from 57.5 µM), for the others: at the highest dose activity change, negative = inhibition, most hits filed as inhibitors; 0.37% of 290,000 active; AID 1721; active means well fitted curve in the direction sought with a large enough effect; inconclusive means small, poorly fitted or top-dose-only effect, or another doubt; inactive means no such curve, though single readings can be large; an effect the other way counts as inactive or inconclusive; further: potency means the concentration at half of the fitted maximal effect; on the % scale 0 is the no-effect control and ±100 the full control effect
Target sequence (Q27686 whole entry, looked up): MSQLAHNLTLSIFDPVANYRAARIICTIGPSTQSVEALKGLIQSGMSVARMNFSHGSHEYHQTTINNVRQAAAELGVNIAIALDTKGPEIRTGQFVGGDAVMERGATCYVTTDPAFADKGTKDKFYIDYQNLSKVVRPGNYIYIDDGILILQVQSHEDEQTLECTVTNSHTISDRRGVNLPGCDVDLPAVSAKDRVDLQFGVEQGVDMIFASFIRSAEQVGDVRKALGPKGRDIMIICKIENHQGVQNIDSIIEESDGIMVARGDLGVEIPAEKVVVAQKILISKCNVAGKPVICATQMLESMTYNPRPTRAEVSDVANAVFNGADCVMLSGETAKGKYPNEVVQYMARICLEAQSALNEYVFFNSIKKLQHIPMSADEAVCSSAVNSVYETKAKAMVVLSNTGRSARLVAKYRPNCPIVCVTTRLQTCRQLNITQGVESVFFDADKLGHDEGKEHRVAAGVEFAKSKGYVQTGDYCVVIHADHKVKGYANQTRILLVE
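ATP generated from ADP (0.1 mM) and PEP (0.5 mM) by 0.1 nM LmPK over 1 h at room temperature (pH 7.2 imidazole buffer) was detected by coupled luciferase luminescence. Values were normalized to uninhibited and no-enzyme wells.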
The depositor's hits bear a star; ? = inconclusive; / = not tested or not shown; [ ] = remark or other dose. Unless noted, the call rests on the fitted dose curve.

SMILES	SARS PLpro yeast	NS1 function inh	Shiga toxin inh	CHX counter	TbPYK inhibitor	LmPK inhibitor
CCOC(=O)c1c(NC(=O)c2ccc(OCC)c(Br)c2)sc2c1CCCC2	/	/	/	/	-3%	/
Cc1ccc2c(c1)N[C@H](c1ccc(C(=O)O)cc1)c1cccn1-2	/	17%	/	/	/	/
CC(=O)Nc1nc2c(ccc3ccccc32)s1	14%	-7%	20	9.9*	-1%	1%
CCN1CCN(C(=O)Cc2ccc(C)cc2)CC1	-5%	1%	42	22*	-5%	0%
COc1ccc(C(=O)COc2ccc(C)cc2NC(C)=O)cc1	0%	-5%	96*	49*	1%	0%
O=C(N/C(=C/c1ccc([N+](=O)[O-])cc1)C(=O)N1CCOCC1)c1ccco1	7%	15%	2	5	-14%	-3%
COc1ccc(-c2c3c(=O)n(C)c(=O)n(C)c3c3n2-c2ccccc2NC3c2ccc(OC)cc2)cc1 (centres undefined)	/	/	/	/	-1%	/
Cc1ccc(-c2nc3scc(CCNS(=O)(=O)c4ccc(Oc5ccccc5)cc4)n3n2)cc1	/	/	-14	-8	0%	/
Cc1ccc(SCC(=O)O/N=C(\N)c2cccc([N+](=O)[O-])c2)cc1	-25%	8%	-13	-1	4%	-3%
COCCn1c(C)cc(O)c(C(c2ccc(OC)cc2)N2CCCCC2)c1=O (centres undefined)	/	/	/	/	0%	/
Cc1ccc(NC(=O)NCc2ccc3c(c2)OCO3)cc1	7%	-8%	27	16*	-3%	0%
Clc1ccc2oc(-c3cccnc3)nc2c1	0%	-3%	85*	47*	-5%	-8%
Cc1nn(C(=O)c2cccc([N+](=O)[O-])c2C)c(C)c1S(=O)(=O)N1CCOCC1	/	/	/	/	2%	/
O=c1cc(-c2ccccc2)n(S(=O)(=O)c2ccccc2)o1	6%	0%	-9	16*	-1%	-11%
COc1ccc(OCc2cc(C(=O)NCc3cccc(C)n3)no2)c(Cl)c1	-11%	0%	138*	61*	1%	-6%
CN(C)c1nc(C=C(C#N)C#N)c(Cl)n1-c1ccc(F)cc1	-8%	/	6	24*	-3%	11%
O=C(c1cc(F)ccc1F)N1CCC(N2CCC(C(=O)N3CCCC3)CC2)CC1	-2%	5%	2	17*	0%	1%
Cc1ccc(NC(=O)CCn2c(=O)c3cccn3c3ccccc32)cc1C	-4%	2%	26*	11	-7%	-6%
CCOC(=O)c1sc2nccc(N(C)C)c2c1N=CNOCc1ccccc1	-14%	-2%	21	16*	8%	-9%
Cc1ccccc1C(=O)N1CCC[C@@H]1C(=O)N1CCC[C@H]1C(=O)NCc1ccncc1	/	/	/	/	2%	/
CCOC(=O)C1CCCN(C(=O)c2ccc3oc(CCc4ccccc4)nc3c2)C1 (centres undefined)	-1%	-15%	38	39*	3%	2%
O=S(=O)(Nc1ccc(N2CCOCC2)cc1)c1ccc(F)cc1	0%	0%	24	1	-6%	1%
O=C(COc1ccc(Cl)c2cccnc12)N1CCOCC1	-3%	/	/	/	4%	/
CN(C)C(CNC(=O)c1cccs1)c1ccco1 (centres undefined)	10%	/	/	/	0%	/
N#CC(C(O)c1ccccc1)N1CCOCC1 (centres undefined)	/	/	/	/	4%	/
CCOC(=S)SSC(=S)OCC	/	/	/	/	-23%	/
O=C(/C=C/Nc1cccc(O)c1)c1ccccc1	-16%	-70%	16	15	-12%	14µM*
COc1cc(Cl)ccc1OCc1cc(C(=O)N2C[C@@H]3CCC[C@H]2C3)no1	-3%	-15%	145*	60*	2%	-12%
CCCCn1nnnc1C(c1cccs1)N1CCN(C/C=C/c2ccccc2)CC1 (centres undefined)	/	/	/	/	-1%	/
COc1cccc(NC(=O)c2sc(Cl)nc2C)c1	-1%	-15%	/	13*	5%	-1%
